Experiment [1] has as its target Nucleoli Translocation, AR (gene 367) (UniProt P10275). As to the kind of experiment: UPITT_HCI_U2OS_AR_TIF2_Nucleoli_Antagonist: University of Pittsburgh U2OS Androgen Receptor-Transcriptional Intermediary Factor 2 (AR-TIF2) Antagonism High Content Imaging Assay for Nucleoli Translocation (AID 2283997; active = hit-call score of the fitted dose curve at least 0.9, where 1 is the maximum). A digest of the protocol: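 Measured quantity was AR-RFP fluorescence localized to nucleoli in engineered U2OS cells also bearing TIF2-GFP, acquired on automated high-content imagers. Primary testing used 20 uM compound; actives were confirmed in triplicate wells.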

Experiment [2] is described as follows: CCTE_Simmons_MITO_max_resp_rate: CCTE's HepG2 Seahorse XF Respirometric Screening Assay at Maximal Respiratory State [uncoupled], Simmons Lab (AID 2284002). As to conditions: actives raise or lower the signal. A digest of the protocol:
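Uncoupled (FCCP) respiration of HepG2 cells served as the endpoint, with measurements at 6-minute intervals across a 72-minute run and compounds dosed at 7 concentrations up to 100 uM final.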

Experiment [3] can be described thus: CCTE_Simmons_MITO_inhib_resp_rate: CCTE's HepG2 Seahorse XF Respirometric Screening Assay at Inhibited Respiratory State [full ETC block], Simmons Lab (AID 2284006). As to conditions: actives raise or lower the signal. In short, it runs like this:
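HepG2 cells on Seahorse XF96; oxygen consumption measured after test compound, then FCCP, then rotenone/antimycin A injections over 72 min. Test chemicals at 7 concentrations, 125 nM–100 uM final. OCR fitted bidirectionally versus DMSO.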

Experiment [4] in a line: CCTE_Harrill_HTTr_Viability_MCF7: CCTE's 6-hour Cell Viability Assessment for the High-Throughput Transcriptomics (HTTr) Platform, in MCF-7 cells cultured in DMEM + 10% fetal bovine serum, Harrill Lab (AID 2284010). A digest of the protocol: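 Membrane integrity was scored by high-content imaging of propidium iodide dye exclusion after a 6 h exposure across an eight-point dilution series. Data were fitted bidirectionally relative to DMSO as negative control and baseline.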

Experiment [5] in a line: CCTE_Harrill_HTTr_Apoptosis_MCF7: CCTE's 6-hour Apoptosis Assessment for the High-Throughput Transcriptomics (HTTr) Platform, in MCF-7 cells cultured in DMEM + 10% fetal bovine serum, Harrill Lab (AID 2284011). In short, it runs like this:
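Apoptosis in MCF-7 cells grown in DMEM with 10% fetal bovine serum was scored after a six hour exposure by high content imaging of caspase-3/7 activation (CellEvent Caspase 3/7 Green), with DMSO serving as negative control and baseline.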

Experiment [6] in a line: CCTE_Harrill_HTTr_CellCount_MCF7: CCTE's Cell Proliferation Assessment for the High-Throughput Transcriptomics (HTTr) Platform, Harrill Lab (AID 2284012; active = hit-call score of the fitted dose curve at least 0.9, where 1 is the maximum;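 note: cells exposed to compound for six hours; intended direction is loss of nuclei count meaning fewer cells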). In short, it runs like this: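 MCF-7 cells were exposed for 6 h to an eight-point dilution series; Hoechst-labeled nuclei were counted by high content imaging. Curves were fitted bidirectionally against DMSO as negative control and baseline, with signal loss indicating reduced cell count.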

Experiment [7] concerns the target Ratio of Nucleoli Translocation and Cytoplasm, AR (gene 367) (UniProt P10275). Briefly: UPITT_HCI_U2OS_AR_TIF2_Nucleoli_Cytoplasm_Ratio_Antagonist: University of Pittsburgh U2OS Androgen Receptor-Transcriptional Intermediary Factor 2 (AR-TIF2) Antagonism High Content Imaging Assay for Ratio of Nucleoli Translocation and Cytoplasm (AID 2283999; active = hit-call score of the fitted dose curve at least 0.9, where 1 is the maximum;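 note: antagonists lower the DHT-driven ratio of nucleolar to cytoplasmic red signal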). In short, it runs like this:
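U2OS cells expressing RFP-tagged human AR and GFP-tagged TIF2; compounds tested at 20 uM final (0.2% DMSO) in primary screen, 0.195–50 uM (0.5% DMSO) for concentration response. Readout: nucleolar-to-cytoplasmic red fluorescence ratio by high-content imaging, fitted relative to DHT.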

Experiment [8] is described as follows: CCTE_Simmons_MITO_basal_resp_rate: CCTE's HepG2 Seahorse XF Respirometric Screening Assay at Basal Respiratory State, Simmons Lab (AID 2284001). To be noted: actives raise or lower the signal. A digest of the protocol: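 HepG2 respirometry; 7-pt titration 125 nM–100 uM final; kinetic OCR at 6 min intervals for 72 min; n=3 biological, technical singles; DMSO baseline, gain or loss fit; fenpyroximate (decrease) and 2,4-DNP (increase) controls.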

The nature of experiment [9]: CCTE_Simmons_MITO_viability: CellTiter-Glo Viability Assessment for CCTE's HepG2 Seahorse XF Respirometric Screening Assay [post-hoc], Simmons Lab (AID 2284007; active = hit-call score of the fitted dose curve at least 0.9, where 1 is the maximum;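 for AC50: cells exposed to chemical for 90 min before the ATP read; actives lower ATP signal relative to DMSO baseline meaning reduced viability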). In short, it runs like this: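 HepG2 cells from the Seahorse XF respirometry run were exposed 90 min to a 7-point series, 125 nM–100 uM final, DMSO vehicle; ATP content then read by luciferase luminescence. Three biological replicates, technical singles; loss of signal fitted versus DMSO.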
(In general: In ATP-based viability assays light output follows the ATP content of the culture.)

A short description of experiment [10]: CCTE_Shafer_MEA_acute_spike_number: CCTE's Neural Acute Assay for Total Number of Spikes, Shafer Lab (AID 2284008).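 For AC50: curve fitted for decrease in spike count so AC50 reflects inhibitors.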 In short, it runs like this: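 Using an adaptive detector set to 8x rms noise, spikes were counted in 40-min windows before and after compound addition (0.03-40 uM) to rat cortical networks at 37 C; the well-level change from baseline was analysed relative to DMSO.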

A short description of experiment [11]: CCTE_Shafer_MEA_acute_firing_rate_mean: CCTE's Neural Acute Assay for Mean Firing Rate, Shafer Lab (AID 2284009).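 Note: analyzed for loss of signal so actives lower firing rate relative to DMSO.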 A digest of the protocol:
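Percent change in well-mean firing rate was derived from extracellular spikes detected at 8x rms noise (300-5000 Hz band-pass) before and after a 40-min compound exposure. Cultures were primary rat cortical neurons, tested at 0.03-40 uM.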

Experiment [12] in a line: CCTE_Shafer_MEA_acute_burst_number: CCTE's Neural Acute Assay for Single-Electrode Bursts, Shafer Lab (AID 2284013). A digest of the protocol: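 Spontaneous network activity of primary rat cortical neurons was recorded extracellularly on microelectrode arrays at 37 C, with 40-min periods before and during exposure to 0.03-40 uM compound on DIV 13 or 15.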
Experiment [13] in a line: CCTE_Shafer_MEA_acute_burst_duration_mean: CCTE's Neural Acute Assay for Mean Burst Duration, Shafer Lab (AID 2284014).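 Note: hits are decreases in mean burst duration relative to DMSO controls.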 A digest of the protocol:
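Read-out is the per-well percent change in mean burst duration (first to last spike within a single-electrode burst) between 40-min recordings before and after compound. Cultures were primary rat cortical neurons on MEAs, dosed at 0.03-40 uM on DIV 13 or 15.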

Experiment [14] can be described thus: CCTE_Harrill_HTTr_Apoptosis_DMEM_6hr: (Pilot) CCTE's 6-hour Apoptosis Assessment for the High-Throughput Transcriptomics (HTTr) Platform, in MCF-7 cells cultured in DMEM + 10% fetal bovine serum, Harrill Lab (AID 2283981). In short, it runs like this:
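Caspase-3/7 activation read by high content imaging with CellEvent Caspase 3/7 Green in MCF-7 cells (DMEM + 10% FBS), 6 h after dosing; eight-point dilution series. Bidirectional fitting relative to DMSO baseline.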

Experiment [15] in a line: CCTE_Harrill_HTTr_Apoptosis_DMEM_12hr: (Pilot) CCTE's 12-hour Apoptosis Assessment for the High-Throughput Transcriptomics (HTTr) Platform, in MCF-7 cells cultured in DMEM + 10% fetal bovine serum, Harrill Lab (AID 2283982). In short, it runs like this: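 MCF-7 cells in DMEM + 10% FBS, exposed 12 h to an eight-point dilution series; caspase-3/7 activation imaged with CellEvent Green. Bidirectional fit versus DMSO.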

Experiment [16] can be described thus: CCTE_Harrill_HTTr_Apoptosis_DMEM_24hr: (Pilot) CCTE's 24-hour Apoptosis Assessment for the High-Throughput Transcriptomics (HTTr) Platform, in MCF-7 cells cultured in DMEM + 10% fetal bovine serum, Harrill Lab (AID 2283983). A digest of the protocol: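 MCF-7 cells in DMEM + 10% FBS, eight-point dilution series, 24 h exposure. Caspase-3/7 activation imaged by high-content imaging with CellEvent Caspase 3/7 Green. Bidirectional curve fitting against DMSO baseline.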

Experiment [17] can be described thus: CCTE_Harrill_HTTr_Apoptosis_PRF_DMEM_6hr: (Pilot) CCTE's 6-hour Apoptosis Assessment for the High-Throughput Transcriptomics (HTTr) Platform, in MCF-7 cells cultured phenol red-free DMEM + 10% charcoal-stripped fetal bovine serum, Harrill Lab (AID 2283984). In short, it runs like this: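 MCF-7 cells in phenol red-free DMEM + 10% charcoal-stripped FBS, eight-point dilution series, 6 h exposure. Caspase-3/7 activation imaged by high-content imaging with CellEvent Caspase 3/7 Green; bidirectional fit versus DMSO baseline.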

Experiment [18] in a line: CCTE_Harrill_HTTr_Apoptosis_PRF_DMEM_12hr: (Pilot) CCTE's 12-hour Apoptosis Assessment for the High-Throughput Transcriptomics (HTTr) Platform, in MCF-7 cells cultured in phenol red-free DMEM + 10% charcoal-stripped fetal bovine serum, Harrill Lab (AID 2283985). In short, it runs like this: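 MCF-7 cells in phenol red-free DMEM with 10% charcoal-stripped FBS, eight-point dilution series, 12 h exposure. Caspase-3/7 activation imaged by high content imaging with CellEvent Green reagent; bidirectional fit vs DMSO.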

Experiment [19] can be described thus: CCTE_Harrill_HTTr_Apoptosis_PRF_DMEM_24hr: (Pilot) CCTE's 24-hour Apoptosis Assessment for the High-Throughput Transcriptomics (HTTr) Platform, in MCF-7 cells cultured in phenol red-free DMEM + 10% charcoal-stripped fetal bovine serum, Harrill Lab (AID 2283986). In short, it runs like this:
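MCF-7 cells in phenol red-free DMEM with 10% charcoal-stripped FBS, exposed 24 h across an eight-point dilution series. Caspase-3/7 activation imaged with CellEvent Green by high content imaging; bidirectional fitting against DMSO.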

In general, AC50 refers to the concentration giving half of the maximal activity seen.

Records with an inconclusive call do not appear. Activity calls are given as the source filed them. Rule for the calls, unless noted: active = hit-call score of the fitted dose curve at least 0.9, where 1 is the maximum; inactive = score below 0.9.

Nucleoli Translocation, AR (gene 367), sequence (P10275 whole entry, looked up): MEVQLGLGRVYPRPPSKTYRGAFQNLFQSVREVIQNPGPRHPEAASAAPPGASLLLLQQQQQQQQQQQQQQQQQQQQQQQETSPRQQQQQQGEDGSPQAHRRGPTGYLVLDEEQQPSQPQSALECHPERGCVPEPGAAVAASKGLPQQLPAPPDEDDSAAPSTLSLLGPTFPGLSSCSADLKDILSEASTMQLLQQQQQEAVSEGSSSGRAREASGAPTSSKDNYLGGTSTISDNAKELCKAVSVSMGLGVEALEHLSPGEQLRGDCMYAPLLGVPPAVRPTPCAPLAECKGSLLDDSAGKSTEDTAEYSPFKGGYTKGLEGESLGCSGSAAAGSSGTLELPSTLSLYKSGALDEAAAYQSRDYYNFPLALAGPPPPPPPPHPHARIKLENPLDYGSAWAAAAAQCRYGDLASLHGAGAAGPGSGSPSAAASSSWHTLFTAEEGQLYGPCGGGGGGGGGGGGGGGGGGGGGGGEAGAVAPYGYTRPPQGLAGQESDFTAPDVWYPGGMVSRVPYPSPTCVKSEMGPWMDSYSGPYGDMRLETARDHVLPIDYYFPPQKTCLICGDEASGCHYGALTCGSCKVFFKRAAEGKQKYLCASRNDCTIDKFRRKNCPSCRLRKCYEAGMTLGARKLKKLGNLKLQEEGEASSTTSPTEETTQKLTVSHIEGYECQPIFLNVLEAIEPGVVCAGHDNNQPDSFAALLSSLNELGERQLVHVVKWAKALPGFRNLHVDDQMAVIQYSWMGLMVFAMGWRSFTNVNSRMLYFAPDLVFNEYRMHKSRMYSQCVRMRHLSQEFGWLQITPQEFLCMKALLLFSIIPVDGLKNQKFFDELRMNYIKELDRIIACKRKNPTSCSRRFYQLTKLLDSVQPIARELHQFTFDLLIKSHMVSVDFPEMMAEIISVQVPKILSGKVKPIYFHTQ
Ratio of Nucleoli Translocation and Cytoplasm, AR (gene 367), sequence (P10275 whole entry, looked up): as above

As to `CC1=C(C(=O)Nc2ccccc2)SCCO1`, the outcome in [1], in experiment [2], in experiment [3], in experiment [4], in [5] and in experiment [6] was inactive.

Consider `CC(C)Oc1cc(-n2nc(C(C)(C)C)oc2=O)c(Cl)cc1Cl`, for which the outcome in experiment [1], in [7], in experiment [8], in [2], in [3] and in experiment [9] was inactive. In addition, the outcome in [10], in experiment [11], in [4], in [5], in experiment [6] and in [12] was inactive. Moreover, the compound was classed as inactive in experiment [13].

For the compound `CCCCNC(=O)n1c(NC(=O)OC)nc2ccccc21`, the compound was classed as inactive in experiment [1], in experiment [4], in [5] and in [6].

`CCNc1nc(Cl)nc(NCC)n1`: the result in experiment [14], in [15], in experiment [16], in experiment [17], in [18] and in [19] was inactive. The outcome in experiment [4], in experiment [5] and in [6] was inactive.

Regarding `COP(=S)(OC)Oc1nc(Cl)c(Cl)cc1Cl`, the outcome in [8], in [2], in experiment [3], in [10], in experiment [11] and in experiment [4] was inactive. Further, the outcome in [5], in [6], in experiment [12] and in experiment [13] was inactive. For the same compound, in experiment [9], the concentration at half-maximal activity (AC50) is 19.8 µM (active).

On to `CS/C(C)=N/OC(=O)N(C)SN(C)C(=O)O/N=C(\C)SC`, for which the figures for the concentration at half-maximal activity (AC50) in experiment [1] and in experiment [7] were 21.7 µM (active) and 13.8 µM (active), respectively. Also, the compound was classed as inactive in [10], in experiment [11], in experiment [4], in experiment [5], in experiment [6] and in experiment [12]. Besides, the result in experiment [13] was inactive.

For `COC(=O)c1ccccc1C(=O)OC`, the outcome in experiment [4] and in experiment [5] was inactive.

In the case of `COc1ccc(C(c2ccc(OC)cc2)C(Cl)(Cl)Cl)cc1`, the call in experiment [10], in [11], in experiment [4], in experiment [5], in experiment [6] and in [12] was inactive. For the same compound, the compound was classed as inactive in experiment [13].

As for `CCc1nn(C)c(C(=O)NCc2ccc(C(C)(C)C)cc2)c1Cl`, the AC50 in experiment [8] was 0.928 µM (active); in experiment [2], 0.496 µM (active); in experiment [9], 0.217 µM (active). The outcome in experiment [3], in [4] and in experiment [5] was inactive.

For the compound `CCOP(=S)(OCC)SCn1c(=O)oc2cc(Cl)ccc21`, the compound was classed as inactive in [10], in experiment [11], in experiment [4], in experiment [5], in experiment [6] and in experiment [12]. In addition, the concentration at half-maximal activity (AC50) in experiment [13] was 20 µM (active).

With `COC(=O)C(C)Oc1ccc(Oc2ccc(Cl)cc2Cl)cc1` (centres undefined), the compound was called inactive in [10], in experiment [11], in experiment [4], in experiment [5], in [6] and in experiment [12]. The compound was classed as inactive in experiment [13].

Turning to `O=C(O)c1nc(Cl)ccc1Cl`, the call in experiment [10], in [11], in experiment [4], in [5], in [12] and in experiment [13] was inactive.

With `CCOc1cc(Oc2ccc(C(F)(F)F)cc2Cl)ccc1[N+](=O)[O-]`, the result in [4], in [5] and in experiment [6] was inactive.

In the case of `C=CCC1=C(C)[C@@H](OC(=O)[C@@H]2[C@@H](C=C(C)C)C2(C)C)CC1=O`, the concentration at half-maximal activity (AC50) is 47.4 µM (active) in experiment [2], 4.06 µM (active) in experiment [10], 4.06 µM (active) in [11] and 4.02 µM (active) in [12]. The compound was classed as inactive in experiment [3], in [9], in [4], in experiment [5] and in experiment [13].

These data come from PubChem BioAssay (EPA / NIEHS).
